From PubChem BioAssay (NCI)
Compounds without any hit were thinned out: in the full panel of roughly 83,000, 20% have a hit.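 The test compound was applied at a single concentration to cells in 96-well plates for 48 hours, and percent growth was recorded.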 Active and inactive are the calls of the source. The calls were made as follows: active = growth percent below 10; inactive = the rest.

Legend:
Test in all cases: NCI-60 one-dose screen, 48 h (100 = growth as untreated, 0 = no growth, -100 = all killed)
Settings in all cases: 10 µM
SR leukemia = test system: SR leukemia
RPMI-8226 leukemia = test system: RPMI-8226 leukemia
OVCAR-8 ovarian = test system: OVCAR-8 ovarian
OVCAR-5 ovarian = test system: OVCAR-5 ovarian
OVCAR-4 ovarian = test system: OVCAR-4 ovarian
OVCAR-3 ovarian = test system: OVCAR-3 ovarian
HS 578T breast = test system: HS 578T breast
NCI/ADR-RES ovarian = test system: NCI/ADR-RES ovarian
SK-OV-3 ovarian = test system: SK-OV-3 ovarian
IGROV1 ovarian = test system: IGROV1 ovarian

Measured: growth

CC(C)c1ccc(C(C)C(=O)N(CC2=C(C(C)c3ccccn3)c3ccccc3C2)C(C)C)cc1 (configuration not stated)
inactive: SR leukemia 24.2% | RPMI-8226 leukemia 14.6% | OVCAR-8 ovarian 46.6% | OVCAR-5 ovarian 64.7% | OVCAR-4 ovarian 30.2% | OVCAR-3 ovarian 29.7% | HS 578T breast 47.4% | NCI/ADR-RES ovarian 24.2%

COc1cc2c(cc1NC(=O)C(F)(F)F)-c1ccc(NC(=O)C(F)(F)F)cc1C2
inactive: SR leukemia 107% | RPMI-8226 leukemia 103% | OVCAR-8 ovarian 96.8% | OVCAR-5 ovarian 99% | SK-OV-3 ovarian 54.7% | IGROV1 ovarian 103% | OVCAR-3 ovarian 108% | HS 578T breast 77.8% | NCI/ADR-RES ovarian 93.3%

Cc1ccccc1N1C(=O)c2cc(S(N)(=O)=O)c(Cl)cc2NC1C (configuration not stated)
inactive: SR leukemia 87.1% | RPMI-8226 leukemia 106% | OVCAR-8 ovarian 108% | OVCAR-5 ovarian 108% | SK-OV-3 ovarian 128% | IGROV1 ovarian 111% | OVCAR-3 ovarian 109% | HS 578T breast 111% | NCI/ADR-RES ovarian 103%

CC1CCCC(C(=O)O)C1C(=O)O (configuration not stated)
inactive: SR leukemia 98.9% | RPMI-8226 leukemia 94.1% | OVCAR-8 ovarian 94.4% | OVCAR-5 ovarian 99.8% | SK-OV-3 ovarian 90.4% | IGROV1 ovarian 106% | OVCAR-3 ovarian 110% | HS 578T breast 95.4% | NCI/ADR-RES ovarian 102%

Oc1ccc(-c2[nH]c3ccccc3c2-c2nc3ccccc3o2)cc1
inactive: SR leukemia 14.8% | RPMI-8226 leukemia 86.6% | OVCAR-8 ovarian 91.9% | OVCAR-5 ovarian 80.6% | SK-OV-3 ovarian 72.9% | IGROV1 ovarian 52.6% | OVCAR-3 ovarian 74.1% | HS 578T breast 81.4% | NCI/ADR-RES ovarian 32.5%

Cc1cc(=O)n2nnc3cc(C(F)(F)F)ccc3n12
inactive: SR leukemia 104% | RPMI-8226 leukemia 107% | OVCAR-8 ovarian 111% | OVCAR-5 ovarian 121% | OVCAR-4 ovarian 116% | OVCAR-3 ovarian 114% | HS 578T breast 117% | NCI/ADR-RES ovarian 110%

COc1ccc(C2=Cn3c(CCC(=O)c4nc5ccccc5[nH]4)nnc3SC2)cc1
inactive: SR leukemia 18.9% | RPMI-8226 leukemia 61.7% | OVCAR-8 ovarian 120% | OVCAR-5 ovarian 116% | SK-OV-3 ovarian 120% | IGROV1 ovarian 91.6% | OVCAR-3 ovarian 113% | HS 578T breast 92.8% | NCI/ADR-RES ovarian 105%

CCOC(=O)c1cc(C(=O)c2cc(OC)cc(OC)c2)n2nc(C)ccc12
inactive: SR leukemia 18.4% | RPMI-8226 leukemia 12.2% | OVCAR-8 ovarian 29.7% | OVCAR-5 ovarian 59.6% | IGROV1 ovarian 44.8% | HS 578T breast 36.4% | NCI/ADR-RES ovarian 19.5%
active: SK-OV-3 ovarian 6.35% | OVCAR-3 ovarian 1.01%

COc1ccc2nc(-c3ccc(Cl)cc3)cc(-c3nnc(SC/C(=N\O)c4ccccc4)n3-c3ccccc3)c2c1
inactive: SR leukemia 67.1% | RPMI-8226 leukemia 59.7% | OVCAR-8 ovarian 82.3% | OVCAR-5 ovarian 88.6% | SK-OV-3 ovarian 99.9% | IGROV1 ovarian 105% | OVCAR-3 ovarian 86.4% | HS 578T breast 92.8% | NCI/ADR-RES ovarian 88.2%

CCN(CC)CCCC(Nc1c2ccc(Cl)cc2nc2ccc(OC)cc12)c1ccc(F)cc1 (configuration not stated)
inactive: OVCAR-8 ovarian 15.2% | OVCAR-5 ovarian 61.7% | OVCAR-4 ovarian 12.6% | IGROV1 ovarian 41.5% | OVCAR-3 ovarian 108% | HS 578T breast 84% | NCI/ADR-RES ovarian 28.9%
active: SR leukemia -13.9% | RPMI-8226 leukemia -33.3%

CCOC(=O)c1cc(C(=O)c2ccc(OC)c(OC)c2)n2c1ccc1ccc3cccnc3c12
active: RPMI-8226 leukemia 5.4%
inactive: SR leukemia 23.1% | OVCAR-8 ovarian 29% | OVCAR-5 ovarian 79.7% | SK-OV-3 ovarian 17.8% | IGROV1 ovarian 46% | OVCAR-3 ovarian 10.3% | HS 578T breast 25% | NCI/ADR-RES ovarian 21.6%

CN1CCN(CCCn2c(=O)c3sc4ncccc4c3n3nnc(-c4ccccc4)c23)CC1
inactive: OVCAR-8 ovarian 16.9% | OVCAR-5 ovarian 59.3% | NCI/ADR-RES ovarian 33.1%
active: SR leukemia -38% | RPMI-8226 leukemia -2.66% | OVCAR-4 ovarian -29% | OVCAR-3 ovarian -47.4% | HS 578T breast -12.2%

CCCCc1oc2ccccc2c1C(=O)c1cc(I)c(OCCN(CC)CC)c(I)c1
inactive: IGROV1 ovarian 29.5% | OVCAR-3 ovarian 12%
active: SR leukemia -51.8% | RPMI-8226 leukemia -29.5% | OVCAR-8 ovarian -10% | OVCAR-5 ovarian -36% | SK-OV-3 ovarian -38.1% | HS 578T breast -19.3% | NCI/ADR-RES ovarian -20.3%

Nc1cc(Br)c(-c2nn3c(CCC(=O)c4nc5ccccc5[nH]4)nnc3s2)c(Br)c1
inactive: SR leukemia 88.1% | RPMI-8226 leukemia 85.1% | OVCAR-8 ovarian 96.5% | OVCAR-5 ovarian 122% | SK-OV-3 ovarian 113% | IGROV1 ovarian 101% | OVCAR-3 ovarian 105% | HS 578T breast 90% | NCI/ADR-RES ovarian 97.3%

COc1ccc(Cc2cnc(N)nc2N)cc1OC
inactive: SR leukemia 98.9% | RPMI-8226 leukemia 102% | OVCAR-8 ovarian 96.2% | OVCAR-5 ovarian 100% | SK-OV-3 ovarian 96% | IGROV1 ovarian 112% | OVCAR-3 ovarian 106% | HS 578T breast 105% | NCI/ADR-RES ovarian 99.7%

COc1cc(-c2nn(-c3cccc(NC(=O)NCCNC(=O)c4cccc(C(F)(F)F)c4)c3)cc2-c2ccncc2)ccc1Cl
inactive: SR leukemia 10.4% | RPMI-8226 leukemia 21.4% | OVCAR-8 ovarian 44.1% | OVCAR-5 ovarian 85.1% | SK-OV-3 ovarian 49.9% | IGROV1 ovarian 57.3% | OVCAR-3 ovarian 16.2% | HS 578T breast 24.1% | NCI/ADR-RES ovarian 80.3%

COc1cc(C(=O)/C(C)=C/c2c[nH]c3ccccc23)cc(OC)c1OC
active: NCI/ADR-RES ovarian 5.38%
inactive: SR leukemia 17.1% | RPMI-8226 leukemia 49.9% | OVCAR-8 ovarian 20.3% | OVCAR-5 ovarian 53.3% | SK-OV-3 ovarian 29.9% | IGROV1 ovarian 18.8% | HS 578T breast 44.9%

O=C(CCc1nnc2sc(-c3cc(O)c(O)c(O)c3)nn12)c1nc2ccccc2[nH]1
inactive: SR leukemia 49.6% | RPMI-8226 leukemia 87% | OVCAR-8 ovarian 94.7% | OVCAR-5 ovarian 117% | SK-OV-3 ovarian 104% | IGROV1 ovarian 109% | HS 578T breast 88.2% | NCI/ADR-RES ovarian 94.2%

CCOC(=O)c1cc(C(=O)c2cc(OC)cc(OC)c2)n2ncc3ccccc3c12
inactive: RPMI-8226 leukemia 33% | OVCAR-8 ovarian 34.4% | OVCAR-5 ovarian 55.2% | SK-OV-3 ovarian 37.6% | IGROV1 ovarian 43.5% | HS 578T breast 17.8% | NCI/ADR-RES ovarian 19.1%
active: SR leukemia 4.68% | OVCAR-3 ovarian -13.5%

Cc1c[nH]c(=O)n(Cc2nnc(CCC(=O)c3nc4ccccc4[nH]3)o2)c1=O
inactive: RPMI-8226 leukemia 17.2% | OVCAR-8 ovarian 21% | OVCAR-5 ovarian 13.8% | IGROV1 ovarian 47.8% | HS 578T breast 10.2% | NCI/ADR-RES ovarian 90.7%
active: SR leukemia 4.57% | SK-OV-3 ovarian -7.95% | OVCAR-3 ovarian -14.8%

Nc1c(Br)cc(Br)c2c1[nH]c(=O)c1ccccc12
inactive: SR leukemia 81.1% | RPMI-8226 leukemia 96.2% | OVCAR-8 ovarian 37.2% | OVCAR-5 ovarian 72.8% | SK-OV-3 ovarian 16.1% | IGROV1 ovarian 58.4% | OVCAR-3 ovarian 68.7% | HS 578T breast 30.5% | NCI/ADR-RES ovarian 44.3%

COc1cc(-c2csc(NC(=O)Nc3ccc(Cl)c(C(F)(F)F)c3)n2)cc(OC)c1OC
active: SR leukemia 0.909% | RPMI-8226 leukemia -7.41% | OVCAR-8 ovarian 4.2% | SK-OV-3 ovarian 2.04% | OVCAR-3 ovarian -19% | NCI/ADR-RES ovarian -8.03%
inactive: OVCAR-5 ovarian 18.4% | IGROV1 ovarian 25.2% | HS 578T breast 16.8%

CN(C)c1ccc(/C=N/NC(=O)c2ccccc2Nc2cccc(C(F)(F)F)c2)cc1
inactive: SR leukemia 85% | RPMI-8226 leukemia 76.8% | OVCAR-8 ovarian 99.6% | OVCAR-5 ovarian 88.4% | SK-OV-3 ovarian 100% | IGROV1 ovarian 69.1% | OVCAR-3 ovarian 87.7% | HS 578T breast 83.5% | NCI/ADR-RES ovarian 93%

CCOC(=O)CN(c1sc(C)c(C)c1C(=O)OCC)S(=O)(=O)c1ccc(C)cc1
inactive: SR leukemia 96.9% | RPMI-8226 leukemia 98.2% | OVCAR-8 ovarian 105% | OVCAR-5 ovarian 107% | SK-OV-3 ovarian 87.1% | IGROV1 ovarian 111% | OVCAR-3 ovarian 109% | HS 578T breast 95.9% | NCI/ADR-RES ovarian 88%

COc1cc(/C=C/c2cc(/C=C/c3ccc(O)c(OC)c3)[nH]c(=O)n2)ccc1O
inactive: SR leukemia 27.2% | RPMI-8226 leukemia 62.5% | OVCAR-8 ovarian 58.7% | OVCAR-5 ovarian 102% | SK-OV-3 ovarian 71.6% | IGROV1 ovarian 93.1% | OVCAR-3 ovarian 59.3% | HS 578T breast 53.9% | NCI/ADR-RES ovarian 90.7%

O=C(COc1cccc(/C=C2\CSc3ccccc3C2=O)c1)c1ccc(Cl)cc1
inactive: OVCAR-4 ovarian 80.9% | SK-OV-3 ovarian 104% | OVCAR-3 ovarian 57.5%
active: SR leukemia -60.7% | RPMI-8226 leukemia -64.5% | OVCAR-8 ovarian -4.69% | HS 578T breast -25.5% | NCI/ADR-RES ovarian 7.16%

CN(C)CCOc1ccccc1NC1=C(Cl)C(=O)C(Nc2ccccc2OCCN(C)C)=C(Cl)C1=O
active: OVCAR-4 ovarian -99% | OVCAR-3 ovarian -96%
inactive: SR leukemia 19% | RPMI-8226 leukemia 82.7% | OVCAR-8 ovarian 26.6% | SK-OV-3 ovarian 119% | IGROV1 ovarian 10.5% | HS 578T breast 98.4% | NCI/ADR-RES ovarian 92.8%

COc1cc2c(cc1NC(=O)C(Cl)Cl)-c1ccc(NC(=O)C(Cl)Cl)cc1C2
active: RPMI-8226 leukemia 1.01% | OVCAR-8 ovarian -22.8% | OVCAR-3 ovarian -44.6% | NCI/ADR-RES ovarian -39.2%
inactive: SR leukemia 86.4% | SK-OV-3 ovarian 56.3% | IGROV1 ovarian 43.1% | HS 578T breast 13.6%

COc1ccc(-c2nc(-c3nc4ccc(C)cc4[nH]3)cc3c2[nH]c2ccccc23)cc1
inactive: SR leukemia 10.2% | RPMI-8226 leukemia 16.2% | OVCAR-8 ovarian 21.4% | OVCAR-4 ovarian 45.1% | SK-OV-3 ovarian 107% | OVCAR-3 ovarian 45.1% | HS 578T breast 66.9% | NCI/ADR-RES ovarian 19.4%

O=C1/C=C/[C@@H](O)[C@@H]2C[C@@H](O)C[C@H]2/C=C/CCC[C@@H](C(F)(F)F)O1
inactive: SR leukemia 102% | RPMI-8226 leukemia 97.7% | OVCAR-8 ovarian 83.2% | OVCAR-4 ovarian 75.3% | SK-OV-3 ovarian 96% | IGROV1 ovarian 105% | OVCAR-3 ovarian 69.8% | HS 578T breast 74.2% | NCI/ADR-RES ovarian 92.5%
